# Assay results from PubChem BioAssay (EPA / NIEHS).
# The source made the active and inactive calls. How the source made its calls: active means hit-call score of the fitted dose curve at least 0.9, where 1 is the maximum; inactive means score below 0.9.
# Read-out: Matrix Metallopeptidase 1 (MMP1), MMP1 (gene 4312)
# Experiment: BSK_hDFCGF_MMP1: BioMAP Diversity Plus: hDFCGF Assay for Matrix Metallopeptidase 1 (MMP1) Biomarker Activity (AID 2283064)
# Conditions: primary human foreskin fibroblasts; actives raise or lower the signal
# Experimental: BSK_hDFCGF is a cell-based, multiplexed-readout assay that uses foreskin fibroblast, a human skin primary cell, with measurements taken at 24 hours after chemical dosing in a 96-well plate.BSK_hDFCGF_MMP1 is an assay component measured in the BSK_hDFCGF assay. It measures MMP-1 antibody related to regulation of gene expression using ELISA technology.Data from the assay component BSK_hDFCGF_MMP1 was analyzed into 1 assay endpoint. This assay endpoint, BSK_hDFCGF_MMP1, was analyzed with bidirectional fitting relative to DMSO as the negative control and baseline of activity. Using a type of binding reporter, gain or loss-of-signal activity can be used to understand changes in the signaling as they relate to the gene MMP1. Furthermore, this assay endpoint can be referred to as a primary readout, because this assay has produced multiple assay endpoints where this one serves a signaling function. To generalize the intended target to other relatable targets, this assay endpoint is annotated to the protease intended target family, where the subfamily is matrix metalloproteinase.
# The levels of cell surface (or secreted, indicated by the prefix "s") biomarker endpoints were measured by ELISA. Overt cytotoxicity to cells in confluent adherent cultures (all systems other than the BT system) was assessed by measuring total protein levels using sulforhodamine B (SRB) staining in parallel cultures at the time of biomarker measurements, indicated as SRB endpoints. For proliferation assays for adherent cell types, individual cell types are cultured at sub-confluence and relative cell numbers quantified by SRB staining at time points optimized for each system (48 h: 3C and CASM3C systems; 72 h: BT and HDF3CGF systems; 96 h: SAg system). SRB was performed by staining cells with 0.1% SRB after fixation with 10% TCA and reading wells at 560 nm.Viability and proliferation of PBMC (T cells) was quantified by Alamar Blue reduction for the SAg and BT systems. For PBMC viability (referred to as PBMC Cytotoxicity within the assay endpoint names), cells were plated (75,000/well in a 96-well plate) and then chemical samples added for 1 h before addition of activators, SEB and TSST-1 (20 ng/mL final concentration each). Cells were incubated for 90 h. Then, Alamar Blue (20 uL/well) (Invitrogen, Cat DAL1100) was added for 6 h, and the plates were read with a fluorescence microplate reader at 546/580 nm (excitation/emission). For PBMC proliferation, cells were plated and activated as above but incubated for only 16 h prior to addition of Alamar Blue. Plates were read after 6 h.
SMILES,outcome,AC50
CCc1cccc(C)c1N(C(=O)CCl)C(C)COC (stereo not given),inactive,–
COP(=O)(OC)SCn1c(=O)oc2cc(Cl)cnc21,–,30.6 µM (active)
O=C(O)c1cc(Oc2ccc(C(F)(F)F)cc2Cl)ccc1[N+](=O)[O-],inactive,–
CCCCOC(=O)c1ccccc1C(=O)O,inactive,–
CCCCOC(=O)[C@@H](C)Oc1ccc(Oc2ccc(C#N)cc2F)cc1,inactive,–
Cc1ccn2nc(S(=O)(=O)Nc3c(F)cccc3F)nc2n1,inactive,–
CNC(=O)ON=C(C)SC,inactive,–
S=C1NCCN1,inactive,–
CC1(C(=O)Nc2ccc(O)c(Cl)c2Cl)CCCCC1,inactive,–
COP(=O)(NC(C)=O)SC (stereo not given),inactive,–
CC[C@H](C)[C@H]1O[C@]2(C=C[C@@H]1C)C[C@@H]1C[C@@H](C/C=C(\C)[C@@H](O[C@H]3C[C@H](OC)[C@@H](O[C@H]4C[C@H](OC)[C@@H](NC)[C@H](C)O4)[C@H](C)O3)[C@@H](C)/C=C/C=C3\CO[C@@H]4[C@H](O)C(C)=C[C@@H](C(=O)O1)[C@]34O)O2,–,6.78 µM (active)
CCc1cccc(CC)c1N(COC)C(=O)CCl,inactive,–
CCC(=O)Nc1ccc(Cl)c(Cl)c1,inactive,–
Cc1nn(-c2cc(NS(C)(=O)=O)c(Cl)cc2Cl)c(=O)n1C(F)F,inactive,–
CCOC(=O)CC(SP(=O)(OC)OC)C(=O)OCC (stereo not given),inactive,–
CC1=NNC(=O)N(/N=C/c2cccnc2)C1,inactive,–
CN(C)C(=O)Nc1cccc(C(F)(F)F)c1,inactive,–
CSc1nnc(C(C)(C)C)c(=O)n1N,inactive,–
CCCOc1nn(C(=O)NS(=O)(=O)c2ccccc2C(=O)OC)c(=O)n1C,inactive,–
CNC(=O)ON=C(SC)C(=O)N(C)C,inactive,–

SMILES,outcome,AC50
CCc1cnc(C2=NC(C)(C(C)C)C(=O)N2)c(C(=O)O)c1 (stereo not given),inactive,–
CC(C)N(C(=O)SCC(Cl)=C(Cl)Cl)C(C)C,–,31.4 µM (active)
CN(C)NC(=O)CCC(=O)O,inactive,–
CCOP(=O)(NC(C)C)Oc1ccc(SC)c(C)c1 (stereo not given),inactive,–
CCC(=NOC/C=C/Cl)C1=C(O)CC(C2CCOCC2)CC1=O (stereo not given),inactive,–
COP(=O)(OC)C(O)C(Cl)(Cl)Cl (stereo not given),inactive,–
CNC(=O)Oc1cccc2c1OC(C)(C)O2,inactive,–
CON=C(C(=O)OC)c1ccccc1CON=C(C)c1cccc(C(F)(F)F)c1,–,2.74 µM (active)
CCOP(=S)(OCC)OC(Cl)C(Cl)(Cl)Cl (stereo not given),inactive,–
CCCCN(CC)c1c([N+](=O)[O-])cc(C(F)(F)F)cc1[N+](=O)[O-],–,4.66 µM (active)
CCC(CC)Nc1c([N+](=O)[O-])cc(C)c(C)c1[N+](=O)[O-],–,6.93 µM (active)
CCOP(=O)(OCC)Oc1cc(C)nc(C(C)C)n1,–,20 µM (active)
C#CC(C)(C)NC(=O)c1cc(Cl)cc(Cl)c1,inactive,–
CC(C)=CC1C(C(=O)OCN2C(=O)C3=C(CCCC3)C2=O)C1(C)C (stereo not given),inactive,–
C[N+]1(C)CCCCC1,inactive,–
CCOP(=S)(OCC)SCCSCC,inactive,–
FC(F)C(F)(F)OCC(Cn1cncn1)c1ccc(Cl)cc1Cl (stereo not given),inactive,–
CC(COc1ccc(Oc2ccccc2)cc1)Oc1ccccn1 (stereo not given),inactive,–
O=c1ccc(=O)[nH][nH]1,inactive,–
CN1COCN(Cc2cnc(Cl)s2)C1=N[N+](=O)[O-],inactive,–
